Binding signal data for 1 sequence are collected here from article PMC7862700, “An all-to-all approach to the identification of sequence-specific readers for epigenetic DNA modifications on cytosine”.

Common to all, as to test: DAPPL (digital affinity profiling via proximity ligation, sequencing); 10 mM Tris-HCl pH 7.5, 50 mM NaCl, 1 mM DTT, 4% glycerol, room temperature, 30 min; GST-TFs on glutathione beads, 16-mer random dsDNA library, 0.1% formaldehyde crosslink after washing; high values mean tight binding
Conditions in all cases: protein: recombinant; tags: N-terminal GST; dsDNA, one strand shown

For assay [1], the target named is T1, ELK1 (Homo sapiens, UniProt P19419 1-428).
T1 sequence: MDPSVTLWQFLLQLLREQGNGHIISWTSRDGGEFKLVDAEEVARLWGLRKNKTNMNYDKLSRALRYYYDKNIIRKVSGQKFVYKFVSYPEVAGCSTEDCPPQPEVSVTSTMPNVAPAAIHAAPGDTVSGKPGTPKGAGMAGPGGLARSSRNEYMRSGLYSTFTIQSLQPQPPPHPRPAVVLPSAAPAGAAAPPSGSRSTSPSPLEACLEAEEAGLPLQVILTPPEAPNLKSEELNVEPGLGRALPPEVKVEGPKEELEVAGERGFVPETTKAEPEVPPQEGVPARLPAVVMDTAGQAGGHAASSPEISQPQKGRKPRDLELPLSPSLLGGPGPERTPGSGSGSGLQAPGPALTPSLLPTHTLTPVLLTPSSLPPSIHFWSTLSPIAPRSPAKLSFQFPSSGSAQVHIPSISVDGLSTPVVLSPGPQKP
In short, it runs like this: (§1)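 A tag-only sample was pooled with DNA-barcoded human transcription factors that had been expressed in yeast as GST fusions and captured on glutathione beads. The pools were incubated for 30 min at room temperature with 200 nmole of a random double-stranded 16-mer DNA library in Tris/NaCl/DTT/glycerol buffer, then washed, crosslinked with 0.1% formaldehyde, proximity-ligated (BsaI/T4 ligase, 1 h, 37 °C), PCR-amplified and sequenced on an Illumina NextSeq500. Binding signal is each hexamer's read frequency for a factor divided by its frequency for the tag-only sample.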

Assay [2] has as its target T2, GABPA (Homo sapiens, UniProt Q06546 1-454).
T2 sequence: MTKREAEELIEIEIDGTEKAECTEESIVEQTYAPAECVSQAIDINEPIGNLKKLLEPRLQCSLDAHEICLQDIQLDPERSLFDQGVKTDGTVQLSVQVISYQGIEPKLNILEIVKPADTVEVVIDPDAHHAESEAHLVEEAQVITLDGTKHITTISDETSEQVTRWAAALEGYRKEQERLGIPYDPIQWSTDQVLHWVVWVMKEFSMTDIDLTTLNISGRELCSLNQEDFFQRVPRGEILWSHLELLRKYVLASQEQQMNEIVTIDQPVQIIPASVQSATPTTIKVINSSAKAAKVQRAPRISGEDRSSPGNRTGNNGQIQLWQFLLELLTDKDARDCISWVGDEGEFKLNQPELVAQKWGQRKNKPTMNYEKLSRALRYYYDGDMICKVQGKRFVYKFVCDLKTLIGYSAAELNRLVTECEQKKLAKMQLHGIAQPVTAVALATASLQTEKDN
The method, boiled down:
as §1

Assay [3] deals with T3, ERG (Homo sapiens, UniProt P11308 1-479).
T3 sequence: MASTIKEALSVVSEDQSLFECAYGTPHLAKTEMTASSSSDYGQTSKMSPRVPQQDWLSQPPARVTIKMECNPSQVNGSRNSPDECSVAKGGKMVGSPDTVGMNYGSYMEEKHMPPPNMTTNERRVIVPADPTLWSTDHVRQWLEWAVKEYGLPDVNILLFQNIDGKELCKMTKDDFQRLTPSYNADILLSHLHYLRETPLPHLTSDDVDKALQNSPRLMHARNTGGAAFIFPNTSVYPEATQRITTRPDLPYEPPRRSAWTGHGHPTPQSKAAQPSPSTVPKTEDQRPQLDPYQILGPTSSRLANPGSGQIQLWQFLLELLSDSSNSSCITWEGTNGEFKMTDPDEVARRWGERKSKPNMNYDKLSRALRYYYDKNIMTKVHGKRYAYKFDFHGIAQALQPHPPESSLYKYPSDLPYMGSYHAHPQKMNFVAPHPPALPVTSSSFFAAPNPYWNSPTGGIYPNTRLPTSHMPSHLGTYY
In short, it runs like this:
as §1

In assay [4] the target is ELF1 (Homo sapiens, UniProt P32519 1-619). The method, boiled down: as §1
In assay [5] the target is SPIB (Homo sapiens, UniProt Q01892 1-262). In short, it runs like this: as §1
The target of assay [6] is T4, ELK3 (Homo sapiens, UniProt P41970 1-407).
T4 sequence: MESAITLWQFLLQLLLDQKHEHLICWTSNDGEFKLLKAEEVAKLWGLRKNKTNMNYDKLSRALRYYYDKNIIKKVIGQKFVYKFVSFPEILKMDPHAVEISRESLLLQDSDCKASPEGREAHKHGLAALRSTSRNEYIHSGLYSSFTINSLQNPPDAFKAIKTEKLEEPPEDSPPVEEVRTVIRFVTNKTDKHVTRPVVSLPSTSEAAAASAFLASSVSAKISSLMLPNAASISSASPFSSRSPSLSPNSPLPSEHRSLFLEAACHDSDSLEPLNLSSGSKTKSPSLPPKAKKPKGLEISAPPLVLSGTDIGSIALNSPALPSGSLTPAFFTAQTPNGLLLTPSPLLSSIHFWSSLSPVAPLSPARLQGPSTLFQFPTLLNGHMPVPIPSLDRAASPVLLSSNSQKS
In short, it runs like this: as §1

Assay [7] addresses ETV5 (Homo sapiens, UniProt P41161 1-510). In short, it runs like this: as §1
Assay [8] has as its target T5, SPIC (Homo sapiens, UniProt Q8N5J4 1-248).
T5 sequence: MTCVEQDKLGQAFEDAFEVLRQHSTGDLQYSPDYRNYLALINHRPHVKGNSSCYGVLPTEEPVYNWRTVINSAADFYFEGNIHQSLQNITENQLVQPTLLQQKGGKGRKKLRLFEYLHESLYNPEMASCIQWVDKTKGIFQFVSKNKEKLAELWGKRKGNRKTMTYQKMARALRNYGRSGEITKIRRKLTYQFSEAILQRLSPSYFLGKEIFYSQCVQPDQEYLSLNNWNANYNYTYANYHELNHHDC
The method, boiled down:
as §1

Assay [9] concerns the target ELF4 (Homo sapiens, UniProt Q99607 1-663). In short, it runs like this:
as §1

The target of assay [10] is T6, ELK4 (Homo sapiens, UniProt P28324-2 1-405).
T6 sequence: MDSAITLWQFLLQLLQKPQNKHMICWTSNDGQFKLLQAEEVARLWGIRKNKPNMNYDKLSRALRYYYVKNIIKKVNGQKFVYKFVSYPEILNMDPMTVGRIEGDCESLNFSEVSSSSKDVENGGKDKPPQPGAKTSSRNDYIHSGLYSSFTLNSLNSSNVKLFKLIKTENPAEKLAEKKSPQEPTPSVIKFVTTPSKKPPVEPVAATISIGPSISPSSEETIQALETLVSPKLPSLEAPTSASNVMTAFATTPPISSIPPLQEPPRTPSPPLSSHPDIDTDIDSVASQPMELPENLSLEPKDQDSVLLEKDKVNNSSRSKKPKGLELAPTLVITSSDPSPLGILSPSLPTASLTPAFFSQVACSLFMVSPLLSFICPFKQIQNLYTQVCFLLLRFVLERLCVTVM
The method, boiled down: as §1

The target of assay [11] is T7, ELF3 (Homo sapiens, UniProt P78545 1-371).
T7 sequence: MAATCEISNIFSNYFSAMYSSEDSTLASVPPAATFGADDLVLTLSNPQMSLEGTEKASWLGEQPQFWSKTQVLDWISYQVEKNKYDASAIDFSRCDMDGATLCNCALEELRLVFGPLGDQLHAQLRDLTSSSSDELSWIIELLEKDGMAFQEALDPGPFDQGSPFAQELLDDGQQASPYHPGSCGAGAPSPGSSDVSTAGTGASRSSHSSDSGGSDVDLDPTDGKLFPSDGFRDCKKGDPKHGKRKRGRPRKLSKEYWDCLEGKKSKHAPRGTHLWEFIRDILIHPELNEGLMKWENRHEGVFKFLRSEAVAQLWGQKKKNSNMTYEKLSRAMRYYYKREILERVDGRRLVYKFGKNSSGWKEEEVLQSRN
The method, boiled down:
as §1

The target of assay [12] is T8, ERF (Homo sapiens, UniProt P50548 1-548).
T8 sequence: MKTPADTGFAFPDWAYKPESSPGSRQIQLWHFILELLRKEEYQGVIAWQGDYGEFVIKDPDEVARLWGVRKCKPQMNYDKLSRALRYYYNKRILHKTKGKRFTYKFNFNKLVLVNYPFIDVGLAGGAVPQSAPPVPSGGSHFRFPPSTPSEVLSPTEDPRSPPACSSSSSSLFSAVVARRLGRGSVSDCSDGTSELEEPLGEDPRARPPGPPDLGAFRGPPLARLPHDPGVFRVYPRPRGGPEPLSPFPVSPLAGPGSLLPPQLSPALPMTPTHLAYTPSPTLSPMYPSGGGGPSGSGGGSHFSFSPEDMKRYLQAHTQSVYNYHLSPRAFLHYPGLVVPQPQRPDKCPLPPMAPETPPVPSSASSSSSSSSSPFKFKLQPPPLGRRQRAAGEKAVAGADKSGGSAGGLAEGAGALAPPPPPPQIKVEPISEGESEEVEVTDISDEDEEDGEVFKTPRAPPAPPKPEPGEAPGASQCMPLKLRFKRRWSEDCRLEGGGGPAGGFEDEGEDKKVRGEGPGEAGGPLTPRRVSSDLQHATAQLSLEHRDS
The method, boiled down:
as §1

Assay [13] deals with T9, ETV3L (Homo sapiens, UniProt Q6ZN32 1-361).
T9 sequence: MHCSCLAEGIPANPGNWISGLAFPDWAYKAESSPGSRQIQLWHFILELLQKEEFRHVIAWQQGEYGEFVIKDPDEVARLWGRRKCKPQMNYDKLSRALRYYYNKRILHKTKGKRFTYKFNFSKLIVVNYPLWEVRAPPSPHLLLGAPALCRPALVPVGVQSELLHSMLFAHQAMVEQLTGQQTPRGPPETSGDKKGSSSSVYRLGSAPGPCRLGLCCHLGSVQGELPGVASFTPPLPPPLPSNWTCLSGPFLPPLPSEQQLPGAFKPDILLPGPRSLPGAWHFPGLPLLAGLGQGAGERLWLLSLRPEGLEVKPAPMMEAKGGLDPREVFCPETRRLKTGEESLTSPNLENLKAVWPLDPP
The method, boiled down:
as §1

For assay [14], the target named is T10, ETS2 (Homo sapiens, UniProt P15036 1-469).
T10 sequence: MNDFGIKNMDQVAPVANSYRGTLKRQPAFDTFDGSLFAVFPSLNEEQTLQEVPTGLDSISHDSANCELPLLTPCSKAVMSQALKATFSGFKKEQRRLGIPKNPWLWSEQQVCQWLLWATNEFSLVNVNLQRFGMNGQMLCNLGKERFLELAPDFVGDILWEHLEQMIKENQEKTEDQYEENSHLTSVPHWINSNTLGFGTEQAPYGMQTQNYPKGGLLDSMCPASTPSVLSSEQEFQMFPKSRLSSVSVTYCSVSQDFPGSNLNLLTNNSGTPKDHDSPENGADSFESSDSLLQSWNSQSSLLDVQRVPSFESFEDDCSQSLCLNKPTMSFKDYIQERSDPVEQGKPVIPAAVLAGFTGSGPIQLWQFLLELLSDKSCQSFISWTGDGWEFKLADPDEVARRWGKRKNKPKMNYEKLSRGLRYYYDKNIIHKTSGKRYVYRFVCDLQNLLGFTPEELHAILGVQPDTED
The method, boiled down:
as §1

The target of assay [15] is T11, ETV7 (Homo sapiens, UniProt Q9Y603 1-341).
T11 sequence: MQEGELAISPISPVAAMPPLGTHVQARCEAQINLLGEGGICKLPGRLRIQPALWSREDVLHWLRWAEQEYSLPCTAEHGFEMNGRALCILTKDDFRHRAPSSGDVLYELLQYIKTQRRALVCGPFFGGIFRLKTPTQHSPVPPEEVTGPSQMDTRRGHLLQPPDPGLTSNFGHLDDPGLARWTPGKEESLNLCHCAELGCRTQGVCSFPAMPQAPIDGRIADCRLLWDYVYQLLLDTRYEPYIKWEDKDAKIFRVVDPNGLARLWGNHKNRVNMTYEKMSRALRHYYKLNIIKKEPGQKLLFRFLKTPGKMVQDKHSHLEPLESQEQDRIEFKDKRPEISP
The method, boiled down:
as §1

The target in assay [16] is T12, ETV3 (Homo sapiens, UniProt P41162-2 1-143).
T12 sequence: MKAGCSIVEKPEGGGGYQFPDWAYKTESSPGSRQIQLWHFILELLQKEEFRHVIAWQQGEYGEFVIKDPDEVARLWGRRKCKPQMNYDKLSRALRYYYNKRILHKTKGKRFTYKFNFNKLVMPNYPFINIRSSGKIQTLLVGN
In short, it runs like this: as §1

The target of assay [17] is ETV6 (Homo sapiens, UniProt P41212 1-452). The method, boiled down:
as §1

Chain of ELF1 (P32519 whole entry): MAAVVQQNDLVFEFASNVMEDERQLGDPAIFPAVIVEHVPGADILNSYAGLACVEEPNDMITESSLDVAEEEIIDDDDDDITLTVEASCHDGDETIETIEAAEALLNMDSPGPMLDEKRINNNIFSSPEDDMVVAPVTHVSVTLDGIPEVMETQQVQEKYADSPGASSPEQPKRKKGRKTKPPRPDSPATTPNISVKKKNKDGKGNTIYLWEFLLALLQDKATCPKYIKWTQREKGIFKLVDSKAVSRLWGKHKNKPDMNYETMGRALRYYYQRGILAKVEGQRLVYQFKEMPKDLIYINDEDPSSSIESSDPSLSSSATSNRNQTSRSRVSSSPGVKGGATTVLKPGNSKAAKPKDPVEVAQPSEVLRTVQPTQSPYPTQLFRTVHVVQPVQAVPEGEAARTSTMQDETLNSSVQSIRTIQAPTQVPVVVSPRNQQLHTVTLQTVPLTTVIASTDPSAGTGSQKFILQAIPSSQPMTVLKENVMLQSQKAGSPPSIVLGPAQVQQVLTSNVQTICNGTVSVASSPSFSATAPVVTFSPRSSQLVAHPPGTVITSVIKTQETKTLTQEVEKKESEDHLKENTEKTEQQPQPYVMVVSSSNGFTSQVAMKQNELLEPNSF
Chain of ELF4 (Q99607 whole entry): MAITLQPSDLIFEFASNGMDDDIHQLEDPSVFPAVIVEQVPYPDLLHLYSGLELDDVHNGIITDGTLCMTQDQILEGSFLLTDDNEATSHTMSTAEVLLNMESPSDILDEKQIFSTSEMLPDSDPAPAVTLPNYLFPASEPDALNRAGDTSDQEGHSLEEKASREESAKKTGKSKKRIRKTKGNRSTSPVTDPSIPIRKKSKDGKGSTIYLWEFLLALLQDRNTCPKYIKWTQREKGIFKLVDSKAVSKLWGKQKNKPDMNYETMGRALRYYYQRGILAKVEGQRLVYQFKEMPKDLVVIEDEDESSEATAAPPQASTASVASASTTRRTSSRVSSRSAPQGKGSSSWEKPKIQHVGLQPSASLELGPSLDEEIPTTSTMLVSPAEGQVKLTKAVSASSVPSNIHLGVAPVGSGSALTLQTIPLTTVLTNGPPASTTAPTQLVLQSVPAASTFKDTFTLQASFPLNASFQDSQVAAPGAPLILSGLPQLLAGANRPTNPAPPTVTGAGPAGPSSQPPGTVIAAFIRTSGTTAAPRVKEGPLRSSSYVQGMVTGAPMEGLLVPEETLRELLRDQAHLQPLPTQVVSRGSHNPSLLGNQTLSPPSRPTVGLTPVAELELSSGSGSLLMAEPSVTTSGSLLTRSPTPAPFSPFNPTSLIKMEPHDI
Chain of ETV6 (P41212 whole entry): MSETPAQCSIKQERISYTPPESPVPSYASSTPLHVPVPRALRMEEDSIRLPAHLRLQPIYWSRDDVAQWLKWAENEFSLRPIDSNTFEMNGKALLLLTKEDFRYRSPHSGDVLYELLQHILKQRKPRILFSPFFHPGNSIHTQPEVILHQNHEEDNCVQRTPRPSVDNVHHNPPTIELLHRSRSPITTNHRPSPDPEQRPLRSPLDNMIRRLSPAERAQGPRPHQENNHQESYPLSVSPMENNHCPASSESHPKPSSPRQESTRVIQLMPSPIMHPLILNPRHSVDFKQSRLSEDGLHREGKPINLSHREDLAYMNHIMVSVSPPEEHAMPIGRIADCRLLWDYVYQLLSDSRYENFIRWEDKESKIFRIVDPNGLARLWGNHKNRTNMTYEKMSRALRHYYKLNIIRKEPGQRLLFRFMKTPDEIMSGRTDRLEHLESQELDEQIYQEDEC
Chain of ETV5 (P41161 whole entry): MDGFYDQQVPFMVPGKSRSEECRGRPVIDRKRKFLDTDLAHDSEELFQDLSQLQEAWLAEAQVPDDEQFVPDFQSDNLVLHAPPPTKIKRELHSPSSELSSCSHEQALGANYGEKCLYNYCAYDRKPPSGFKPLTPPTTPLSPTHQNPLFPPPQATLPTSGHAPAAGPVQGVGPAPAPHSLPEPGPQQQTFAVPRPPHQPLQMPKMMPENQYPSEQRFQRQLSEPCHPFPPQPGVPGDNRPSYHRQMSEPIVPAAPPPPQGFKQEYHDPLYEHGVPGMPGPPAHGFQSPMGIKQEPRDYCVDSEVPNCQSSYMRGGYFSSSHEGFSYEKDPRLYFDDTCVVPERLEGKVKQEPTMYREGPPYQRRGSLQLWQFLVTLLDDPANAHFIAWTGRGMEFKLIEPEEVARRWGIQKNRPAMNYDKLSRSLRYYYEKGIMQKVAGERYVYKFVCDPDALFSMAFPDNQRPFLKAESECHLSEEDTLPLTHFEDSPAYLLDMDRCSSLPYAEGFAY
Chain of SPIB (Q01892 whole entry): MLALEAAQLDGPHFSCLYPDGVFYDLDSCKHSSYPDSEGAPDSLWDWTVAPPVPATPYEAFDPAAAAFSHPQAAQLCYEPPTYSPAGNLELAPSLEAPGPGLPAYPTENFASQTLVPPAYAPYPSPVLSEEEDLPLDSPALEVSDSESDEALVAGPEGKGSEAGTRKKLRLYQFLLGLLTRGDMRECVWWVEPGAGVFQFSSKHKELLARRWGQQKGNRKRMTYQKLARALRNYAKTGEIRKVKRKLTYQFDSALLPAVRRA

As for ACTGGT, the binding signal was 1.06 fold enrichment (6-mer frequency, TF over GST control) in [1]; 1.08 fold enrichment (6-mer frequency, TF over GST control) in assay [2]; 1.07 fold enrichment (6-mer frequency, TF over GST control) in [3]; 1.13 fold enrichment (6-mer frequency, TF over GST control) in assay [4]; 1.08 fold enrichment (6-mer frequency, TF over GST control) in [5]; 1.08 fold enrichment (6-mer frequency, TF over GST control) in assay [6]. In addition, the binding signal in assay [7] was 1.02 fold enrichment (6-mer frequency, TF over GST control); in [8], 1.07 fold enrichment (6-mer frequency, TF over GST control); in assay [9], 1.07 fold enrichment (6-mer frequency, TF over GST control); in assay [10], 1.06 fold enrichment (6-mer frequency, TF over GST control); in [11] it was 1.06 fold enrichment (6-mer frequency, TF over GST control); in assay [12], 1.03 fold enrichment (6-mer frequency, TF over GST control). The binding signal in assay [13] was 1.07 fold enrichment (6-mer frequency, TF over GST control); in assay [14], 1.03 fold enrichment (6-mer frequency, TF over GST control); in [15], 1.05 fold enrichment (6-mer frequency, TF over GST control); in assay [16], 1.06 fold enrichment (6-mer frequency, TF over GST control); in assay [17], 1.08 fold enrichment (6-mer frequency, TF over GST control).
